DT40 TDP1 CPT: qHTS for Inhibitors of human tyrosyl-DNA phosphodiesterase 1 (TDP1): qHTS in cells in presence of CPT; chicken DT40 Tdp1-/-;hTDP1 cells + 20 nM CPT, ATP luminescence, 48 h; Potency, µM (titrated, usually from 46.2 µM), inactives show at the highest dose activity change, negative = growth inhibition, most hits filed as inhibitors; 420,000 tested, 12% active; AID 686979, 2013; note: potency is the fitted concentration of half-maximal effect; % is set by controls: 0 for no effect and ±100 for the full control effect; nearly all actives have a fitted effect of over 55% in size
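Chicken DT40 Tdp1-/- cells complemented with human TDP1, 400 cells/well, exposed to compounds plus 20 nM camptothecin for at least 48 h at 37 C; viability read as ATP content by CellTiter-Glo luminescence.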
DT40 TDP1 no CPT: qHTS for Inhibitors of human tyrosyl-DNA phosphodiesterase 1 (TDP1): qHTS in cells in absence of CPT | DT40 Tdp1-/- hTDP1 cells, no CPT, ATP luminescence, 48 h | Potency, µM (top dose mostly 46.2 µM), for the others: at the top dose activity change, negative = growth inhibition, most hits filed as inhibitors | 420,000 tested, 15% active | AID 686978, 2013; note: potency is the fitted concentration of half-maximal effect; % is set by controls: 0 for no effect and ±100 for the full control effect; nearly all actives have a fitted effect of over 55% in size
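No-CPT arm: Tdp1-/-;hTDP1 DT40 cells (400/well) plus compounds, incubated ≥48 hr at 37 °C. Readout CellTiter-Glo luminescence.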
TGFb SMAD3 inh: qHTS for Inhibitors of TGF-b; HepG2 CAGA-GFP TGF-b/SMAD3 reporter, GFP fluorescence, 18 h; TGF-beta stimulated, 500 pg/mL final; Potency, µM (titrated, usually from 46.1 µM), without a hit: top-dose activity, negative = inhibition, actives largely listed as inhibitors; 410,000 tested, 1.2% active; AID 588855, 2011; note: potency is the fitted concentration of half-maximal effect; % is set by controls: 0 for no effect and ±100 for the full control effect; nearly all actives have a fitted effect of over 65% in size
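First, reporter cells (HEPG2 CAGA-GFP) rested 2 h at 37 degrees C. Next, compounds were pinned in and TGF-beta added to 500 pg/mL final. After 18 h, GFP was imaged per cell and summed per well.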
IL1B secr inh: qHTS for Inhibitors of Inflammasome Signaling: IL-1-beta AlphaLISA Primary Screen; THP-1 LPS/ATP IL-1B secretion, AlphaLISA, 16 h; hits give low values; activity change, % at 57.5 µM; 360,000 tested, 4.7% active; in the data active = activity change below about -50%; inconclusive = mostly about -30% to -49%; note: % is set by controls: 0 for no effect and ±100 for the full control effect
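Secreted IL-1B measured by AlphaLISA bead assay after 16 h compound exposure of THP-1 cells; compounds (final up to 57.5 uM) added 1 h before LPS (250 ng/mL) and ATP (1.25 mM) stimulation; lower signal means less secretion.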
HepG2 viability: qHTS for Inhibitors of TGF-b: Cytotox Counterscreen. HepG2 CAGA-GFP viability, ATP luminescence, 18 h. Potency, µM (titrated, usually from 46.1 µM), without a hit: at the highest dose activity change, negative = cytotoxicity, actives largely listed as cytotoxic. 410,000 tested, 0.76% active. AID 588856, 2011; note: potency is the fitted concentration of half-maximal effect
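CellTiter-Glo luminescence gave cytotoxicity after 18 hours at 37 degrees C. The cells were HepG2 CAGA-GFP in 1% FBS DMEM, stimulated with 500 pg/mL TGF-beta after compound addition. %Activity was normalised to no-cell wells (complete cell-killing) and DMSO (no toxicity), and curves were fitted and classified.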
S-ASM inh: Inhibitors of Secretory Acid Sphingomyelinase (S-ASM): qHTS | Sphingomyelin phosphodiesterase (Homo sapiens), P17405 | placental ASM, HMU-PC fluorogenic substrate, 60 min | Potency, µM (top dose mostly 57.5 µM), without a hit: at the top dose activity change, negative = inhibition, usual class: inhibitors | 340,000 tested, 0.006% active | AID 504937, 2011; note: potency is the fitted concentration of half-maximal effect
Target sequence (P17405 47-631 limits assumed): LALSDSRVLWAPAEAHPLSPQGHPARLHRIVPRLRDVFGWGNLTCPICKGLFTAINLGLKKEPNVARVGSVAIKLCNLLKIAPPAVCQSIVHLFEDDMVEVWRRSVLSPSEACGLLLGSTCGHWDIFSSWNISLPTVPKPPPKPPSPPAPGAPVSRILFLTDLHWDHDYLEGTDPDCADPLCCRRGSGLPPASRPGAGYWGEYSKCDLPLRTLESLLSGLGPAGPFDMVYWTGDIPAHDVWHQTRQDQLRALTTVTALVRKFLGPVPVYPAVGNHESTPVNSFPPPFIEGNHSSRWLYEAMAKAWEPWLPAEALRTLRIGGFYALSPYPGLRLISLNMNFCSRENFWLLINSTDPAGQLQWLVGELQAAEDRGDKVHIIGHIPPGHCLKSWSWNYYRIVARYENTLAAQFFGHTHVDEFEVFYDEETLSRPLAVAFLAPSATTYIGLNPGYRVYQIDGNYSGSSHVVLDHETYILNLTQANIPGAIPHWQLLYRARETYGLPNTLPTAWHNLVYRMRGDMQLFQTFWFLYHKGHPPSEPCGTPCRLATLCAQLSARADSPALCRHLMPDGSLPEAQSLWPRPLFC
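HMU-PC0 cleavage (9 uM final) by human placental ASM, 60 min at 37 °C following 10 min compound exposure at RT; stopped at pH 10, fluorescence Ex 386/Em 447 nm.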
The depositor's hits bear a star; i = inactive; ? = inconclusive; . = no result given. This is a sample that favours compounds with a hit; in the whole collection about 19% have one here. Unless noted, calls come from the whole dose curve; as a rule, active = well fitted curve in the direction sought with a large enough effect; inconclusive = small, poorly fitted or top-dose-only effect, or another doubt; inactive = no such curve, though single readings can be large; an effect the other way counts as inactive or inconclusive.

SMILES | DT40 TDP1 CPT | DT40 TDP1 no CPT | TGFb SMAD3 inh | IL1B secr inh | HepG2 viability | S-ASM inh
CCOCCn1c(CN2CCN(C(c3ccccc3)c3ccccc3)CC2)nc2c1c(=O)n(C)c(=O)n2C | -12% | ? | 2% | 15 | -2% | -5%
Cc1ccc(Cl)cc1N1CCN(C(=O)CCS(=O)(=O)c2ccc3c(c2)oc(=O)n3C)CC1 | ? | 16µM* | -21% | . | -4% | .
CCc1nnc(NC(=O)C2=CCN(S(=O)(=O)c3ccccc3)CC2)s1 | -12% | -18% | -3% | -8 | 8% | -3%
C=CC[N+](C)(C)CCN1C(=O)C2C(c3ccccc3)C=CC(c3ccccc3)C2C1=O (centres undefined) | -5% | 0% | 1% | -6 | -2% | 3%
O=C(Nc1ccc(C(=O)N2CCCCC2)cc1)c1nsc2ccccc12 | 21µM* | 21µM* | 9% | . | -75% | .
Nc1c2c(nn1-c1ccccc1)CCC2 | ? | -8% | 4% | -2 | -104% | 6%
CC1(C)CC2CC(C)(CN2C(=O)c2cccs2)C1 (centres undefined) | ? | 8.2µM* | 0% | 27 | -23% | 7%
Cc1ccc(N(CCO)C(=S)Nc2ccccc2)cc1 | 1% | 1% | 3% | 13 | 2% | -2%
Cn1c(=O)n(C)c2cc([N+](=O)[O-])c(N3CCN(S(=O)(=O)c4ccc(C(C)(C)C)cc4)CC3)cc21 | 21µM* | ? | ? | -30 | -30% | -26%
Oc1cc2cc(-c3csc(-c4ccc(F)cc4)n3)cc3c2n1CCC3 | ? | 20µM* | 4% | . | -41% | .
NC1=NC(=Nc2ccc(Cl)cc2)c2ccccc21 | 1% | -29% | -26% | -14 | -2% | -1%
CC(=O)c1ccc(OC(C)C(=O)OCC(=O)NCCc2ccccc2)cc1 (centres undefined) | -15% | -4% | -4% | 23 | -3% | 5%
CCOc1cc(C(=O)NCC(=O)N/N=C/c2sccc2C)cc(OCC)c1OCC | -7% | 8% | 8% | 25 | 4% | 0%
COc1c2c(c(OC)c3ccccc13)[C@]1(OC2)O[C@H](CCO)C[C@H](O)[C@H]1O | -3% | 0% | -8% | ? | -3% | .
Clc1ccccc1Cc1cn2cc(-c3ccccc3)nc2s1 | ? | ? | 1% | . | -7% | .
CCc1c(C)nc2cc(-c3cc(OC)cc(OC)c3)nn2c1N1CCCC1 | 29µM* | 23µM* | ? | ? | -69% | ?
NC1=NC(=Nc2ccc(S(=O)(=O)N3CCOCC3)cc2)c2ccccc21 | ? | -77% | -15% | -51* | 4% | 0%
O=C(NCc1ccc(F)cc1)c1cc(C2CCCCN2C(=O)CCCc2ccccc2)on1 (centres undefined) | ? | 23µM* | -1% | ? | -25% | .
O=C(Nc1ccc(F)cc1)c1oc2ccccc2c1NC(=O)C12CC3CC(CC(C3)C1)C2 | 2% | ? | -13% | . | -2% | .
Oc1cc(-n2cccn2)c(O)cc1-n1cccn1 | 5.8µM* | 4.1µM* | -8% | -3 | 0% | 0%
COc1cccc(NC2=C(NCCO)C(=O)c3ccccc3C2=O)c1 | ? | ? | 3% | -74* | -7% | -7%
Cc1ccc(-c2nnc(SCC(=O)N(C)C)nc2-c2ccc(C)cc2)cc1 | ? | 23µM* | -1% | 0 | 6% | -14%
CC(C)C(=O)Nc1ccc(N2CCOCC2)c(S(=O)(=O)Nc2ccccc2Cl)c1 | ? | 13µM* | -5% | -14 | -2% | -2%
CC1CCC(NC(=O)c2ccc(CS(=O)(=O)c3c(Cl)cccc3Cl)o2)CC1 (centres undefined) | 15µM* | ? | ? | . | -19% | .
O=C(c1cc(S(=O)(=O)N2CCCC2)c(Cl)cc1Cl)N1CCCC1 | 0% | -12% | 10% | 12 | 4% | -4%
SMILES | DT40 TDP1 CPT | DT40 TDP1 no CPT | TGFb SMAD3 inh | IL1B secr inh | HepG2 viability | S-ASM inh
CN(Cc1ccccc1)c1ccc(-c2nc(-c3ccncc3)no2)cc1[N+](=O)[O-] | 21µM* | 18µM* | -19% | . | -23% | .
CCOc1ccc(NC(=O)Cn2c(=O)n(CC(=O)NCCc3ccccc3)c(=O)c3sccc32)cc1 | -17% | -4% | -22% | . | -1% | .
COc1cc2nc3n(c(=O)c2cc1OC)-c1cc2ccccc2cc1C(=O)NC3CC(C)C (centres undefined) | ? | ? | ? | -9 | 4% | .
CC(=O)Nc1cccc(-c2csc(Nc3ccc(C)cn3)n2)c1 | -29% | ? | ? | -100* | -34% | -17%
Nc1nonc1C(=O)N/N=C/c1cc(Br)ccc1O | 0.92µM* | 1.5µM* | -3% | 188 | 9% | -1%
Cc1ccc(C)c(N2CCN(C(=O)Cn3c(=O)oc4cc(S(=O)(=O)N5CCCC5)ccc43)CC2)c1 | 16µM* | 12µM* | 4% | 30 | 18% | -1%
COc1cc(C(F)(F)F)nc(-c2ccccn2)n1 | 18% | -22% | -3% | 9 | 15% | 4%
Cn1c(=O)c(-c2cccs2)nc2cnc(OCc3ccccc3)nc21 | 9% | 7% | . | . | . | .
C=CCn1c(C)cc(C(=O)CSc2nnc(-c3cccc(S(=O)(=O)N(CC)CC)c3)o2)c1C | ? | ? | -1% | 0 | -26% | 0%
CC1(C)Cc2c(c(-c3ccco3)nc3sc4c(NCCCO)ncnc4c23)CO1 | 10µM* | 8.2µM* | -5% | 44 | 24% | 50%
Cc1ccc(Cl)c(OCC(=O)NCC(c2cccs2)N2CCOCC2)c1 (centres undefined) | 26µM* | ? | -9% | ? | 15% | -1%
O=C(NCCCn1ccnc1)C(=O)Nc1ccccc1 | 16µM* | ? | 0% | 13 | -14% | 4%

Screens deposited in PubChem BioAssay by National Center for Advancing Translational Sciences (NCATS).
